The list is not random: actives were taken first. Their share in the collection is about 2.4%.
AmpC nodet inh = inhibitors of E. coli AmpC beta-lactamase without detergent. P00811. AmpC nitrocefin hydrolysis, absorbance 480 nm, no detergent. Potency, µM (top dose mostly 28.7 µM), for inactives: at the top dose activity change, negative = inhibition. actives 1.8% (n = 71,000). AID 585; further: % of control where 0% means no effect
Target sequence (P00811 whole entry, looked up): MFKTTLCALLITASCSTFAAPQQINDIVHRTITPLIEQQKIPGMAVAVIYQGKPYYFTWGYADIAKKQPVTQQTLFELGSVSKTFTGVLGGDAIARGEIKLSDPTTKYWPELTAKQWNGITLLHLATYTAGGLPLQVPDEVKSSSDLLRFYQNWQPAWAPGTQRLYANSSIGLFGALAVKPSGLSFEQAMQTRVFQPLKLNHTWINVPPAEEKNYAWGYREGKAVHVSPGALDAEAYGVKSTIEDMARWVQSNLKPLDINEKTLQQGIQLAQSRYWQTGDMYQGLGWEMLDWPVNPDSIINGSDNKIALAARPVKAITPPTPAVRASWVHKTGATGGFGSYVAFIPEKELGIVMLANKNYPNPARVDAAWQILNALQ
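AmpC, 20 mM phosphate pH 7.0; 15 min cpd preinc, RT; start with nitrocefin (800 uM stock); A480 kinetic read, 20 s intervals, 4 min. No-enzyme wells = negative control.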
LT uptake inh = blocks cellular internalization of anthrax lethal toxin. Cells, anthrax lethal toxin internalization, FRET ratio (460/530). Potency, µM (series often up to 40 µM), for inactives: top-dose activity change, negative = inhibition, most hits filed as inhibitors. actives 0.67% (n = 70,000); further: on the % scale 0 is the no-effect control and ±100 the full control effect; nearly all actives have a fitted effect of over 50% in size
SmPrx2 inh = Schistosoma mansoni Prx2 inhibition; S. mansoni Prx2 activity coupled to TGR/GSH (TGR is thioredoxin glutathione reductase), NADPH fluorescence loss, qHTS; Potency, µM; actives 0.07% (n = 65,000); AID 448
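qHTS, coupled TGR/Prx2 format; 15 min compound preincubation at RT; reaction started with H2O2 (2.5 mM aliquot); kinetic NADPH fluorescence decrease, ex 365/em 450 nm.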
AmpC inh det = blocks E. coli AmpC beta-lactamase in presence of detergent; Potency, µM (highest dose often 28.7 µM), inactives show at the highest dose activity change, negative = inhibition; actives 0.09% (n = 71,000); purified AmpC, nitrocefin hydrolysis with detergent; active means well fitted curve in the direction sought with a large enough effect; inconclusive means small, poorly fitted or top-dose-only effect; further: on the % scale 0 is the no-effect control and ±100 the full control effect
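E. coli AmpC (5.3 nM) in 20 mM phosphate pH 7.0 with 0.01% Triton X-100, preincubated 15 min RT with compound; nitrocefin (2 uL of 800 uM stock) hydrolysis followed by 480 nm absorbance every 20 s over 4 min.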
Active calls of the source: *; ? = inconclusive; . = not tested or not shown; ! = a repeat was not active; [ ] = remark or other dose. Unless noted, the call rests on the fitted dose curve. Potency means the concentration at half of the fitted maximal effect.

SMILES	AmpC nodet inh	LT uptake inh	SmPrx2 inh	AmpC inh det
O=C(Nc1nnc(C2CC2)s1)c1cccc(S(=O)(=O)N2CCc3ccccc32)c1	10µM*	1%	>57	-2%
COc1ccc(C(O)C(CN2CCOCC2)c2ccccc2)cc1F (configuration not stated)	4%	2%	>57	5%
CCOC(=O)N1CCN(c2c(NCCc3ccc(OC)c(OC)c3)c(=O)c2=O)CC1	4µM*[single pt active]	5%	>57	11%
O=C1C[C@@H]2OCC=C3CN4CC[C@]56c7ccccc7N1[C@H]5[C@@H]2[C@H]3C[C@@H]46	-9%	-6%	>57	0%
Cc1c(C(=O)OCc2ccccc2)[nH]c2c1C(=O)CC(c1ccco1)C2 (configuration not stated)	13µM*[single pt active]	?	>57	1%
CCN(CC)CCO[C@H]1CC[C@@]2(C)C(=CC[C@@H]3[C@H]2CC[C@]2(C)C(=O)CC[C@H]32)C1	44%	25µM*	>57	-2%
CCOc1ccc(-n2c(Cc3cc(=O)[nH]c(=O)[nH]3)nnc2SC(C)C)cc1	12%	?	>57	24%
COc1ccc(S(=O)(=O)Cc2ccc(C(=O)NCc3cccnc3)o2)cc1	4µM*[single pt active]	-9%	>57	16%
CCC/C=C(\CCC)C(NC(=O)c1ccc(C(F)(F)F)cc1)c1ccccc1 (configuration not stated)	20µM*[single pt active]	-17%	>57	3%
CC1=C/C(=C(/c2ccc(O)c(C)c2)c2ccccc2C(=O)O)C=CC1=O	-10%[5.75 µM]	-15%[8 µM]	>57	-5%[5.75 µM]
Cc1c(-c2nc(N)nc(Nc3ccccc3)n2)oc2ccccc12	98%	13µM*	>57	-6%
O=C(c1ccc(-c2ccccc2)cc1)N1CCN(c2nc3ccccc3o2)CC1	4µM*[single pt active]	-9%	>57	8%
Cc1nc2ccc(S(=O)(=O)NC(C(=O)N3CCCC3)C(C)C)cc2s1 (configuration not stated)	4µM*[single pt active]	0%	>57	10%
O=C(Nc1cccc(-c2nc3ncccc3o2)c1)c1cc2ccccc2o1	84%	3.2µM*	>57	5%
CC(=O)NCCc1c[nH]c2ccccc12	-2%	-1%	>57	-1%
CC1=C(C(=O)OCc2ccccc2)C(c2ccc(C3CCCCC3)cc2)NC(=O)N1CCCCCC(=O)O (configuration not stated)	97%	?	.	6%
CCCCN(C)C(=O)C(Cc1ccccc1)NS(=O)(=O)c1ccc2c(c1)CCC(=O)N2 (configuration not stated)	4µM*[single pt active]	9%	>57	11%
Cc1cccc(-c2nc(CS(=O)CC(=O)NCC3CCCO3)c(C)o2)c1 (configuration not stated)	4µM*[single pt active]	-5%	>57	11%
CCCN(CCC)CCNC(=O)c1cc2c(=O)n(C)c3ccccc3c2n1C	30%	4µM*	>57	13%
CN(C)c1ncc2nc(-c3ccccc3)c(=O)n(CCC#N)c2n1	11%	?	>57	-2%
C(=NC1CCCCC1)=NC1CCCCC1	-12%	4µM*	.	12%
CCn1ccnc1C(O)c1cccc(OC)c1OC (configuration not stated)	4µM*[single pt active]	-9%	>57	12%
COc1ccc(NC(=O)C2CCCN(S(=O)(=O)c3cccnc3)C2)c(OC)c1 (configuration not stated)	4µM*[single pt active]	-2%	>57	16%
CCN1CCN(c2cc(C)c3cc(NC(=O)c4cncc(Br)c4)ccc3n2)CC1	112%	25µM*	>57	-4%
COC(=O)NC(c1cccs1)C(C(C)=O)C(=O)OC (configuration not stated)	.	-14%[8 µM]	.	.
SMILES	AmpC nodet inh	LT uptake inh	SmPrx2 inh	AmpC inh det
N#Cc1ccc(CN2CC[C@@]3(CCCN(C(=O)c4cccc(F)c4)C3)C2)cc1	37%	?	>57	-2%
Cn1c(C(=O)Nc2ccc3c(c2)OCO3)cc2c(=O)n(C)c3ccccc3c21	4µM*[single pt active]	?	>57	6%
Cn1c(=O)c2[nH]c(CCC(=O)O)nc2n(C)c1=O	11%[5.75 µM]	-3%[8 µM]	>57	-5%[5.75 µM]
CCOC(=O)CS(=O)(=O)c1nc(-c2ccccc2)cc(C(F)(F)F)n1	-3%	3.2µM*	>57	-8%
Cc1ccc2cccc(OC(=O)N(C)c3ccccc3)c2n1	33%	16µM*	.	4%
CCCN1C(=O)c2cc(C(=O)Nc3ccccc3CC)ccc2C1O (configuration not stated)	4µM*[single pt active]	-11%	>57	13%
Cn1cccc1C(=O)N1CCC[C@@]2(CCN(C(=O)Nc3cccc(F)c3)C2)C1	14%	0%	>57	0%
c1ccc(-c2ccc(N3CCCC4(CCNCC4)C3)cc2)cc1	116%	?	>57	-4%
COC(=O)NC(CC(C)=O)c1cccs1 (configuration not stated)	.	-15%[8 µM]	.	.
CN1CCN(S(=O)(=O)c2ccc(NC(=O)Nc3cccc(Cl)c3)cc2)CC1	13%	13µM*	>57	-3%
O=c1cc(O)cc(/C=C\c2ccc(O)c(O)c2)o1	6.3µM*	-1%	>57	-3%
CN(CC(=O)Nc1ccc(C#N)cc1)Cc1ccc(Cl)cc1	4%	-13%	>57	-2%
O=C(O)[C@@H]1[C@@H]2C[C@@H]3[C@@H](OC(=O)[C@@H]31)[C@H]2Br	-2%[5.75 µM]	-4%[8 µM]	>57	0%[5.75 µM]
COc1nc(Nc2ccc3c(c2)OCO3)nc(OC)n1	4µM*[single pt active]	-1%	>57	11%
Cc1ccc(S(=O)(=O)N2CCCC2C(=O)Nc2ccc(O)cc2)cc1 (configuration not stated)	-7%	-1%	>57	12%
C/C(N)=C(/C#N)C(=O)CSc1nnc(COc2ccccc2Cl)o1	3%	-5%	>57	-5%
Cn1c(C(=O)N2CCN(C3CCCCC3)CC2)cc2c(=O)n(C)c3ccccc3c21	4µM*[single pt active]	-6%	>57	13%
COC(=O)[C@H](C)NC(=O)C/C=C\[C@@H](C)CO	.	3%[0.32 µM]	.	.
O=C(c1cccc(F)c1)N1CCC2(CC1)CN(c1ncccn1)C2	69%	-15%	>57	0%
O=c1cc(-c2ccc(Cl)cc2)[nH][nH]1	-5%	12%	>57	-1%
COc1ccc(CCNC(=O)C2(C)CCC(=O)N2CCC(C)C)cc1OC (configuration not stated)	4µM*[single pt active]	-21%	>57	18%
CCNc1ncc2nc(C)c(=O)n(Cc3cccc(OC)c3)c2n1	22%	?	>57	1%
Cn1nc(-c2ccc(Cl)cc2)c2cc(C(=O)N3CCCC3)sc21	42%	?	>57	11%
Cc1ccc(S(=O)(=O)Cc2ccc(C(=O)N3CCCCCC3)o2)cc1	49%	-8%	>57	15%
Cc1nn(-c2ccccn2)c(C)c1Oc1ccccc1O	1%	3%	>57	-1%
CCc1nccn1S(=O)(=O)c1ccc(OC)c(OC)c1	4µM*[single pt active]	-6%	>57	17%
Nn1cnnc1	-5%	-5%	.	10%
Cn1c(Cn2c(=O)sc3ccccc32)nnc1SCC(=O)N1CCc2ccccc21	4µM*[single pt active]	-4%	>57	12%
COc1cc(OC)c(C2CC(=O)N3CN(c4ccccc4)CSC3=C2C#N)cc1OC (configuration not stated)	57%	?	>57	1%

From PubChem BioAssay
